# CHT block: inhibits the human high affinity choline transporter; 0.86% of 310,000 active; B-score at 10 µM; CHT-expressing cells, membrane potential dye, choline response; active compounds read low;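 active means B-score over 3 SD under the library average, and starting fluorescence ratio not unusually high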;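 further: choline stimulus applied at its EC90 after an EC20 pre-addition; B-score computed on integrated fluorescence ratio after choline addition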
# EP2 mod: modulates human prostaglandin E2 receptor EP2 signaling | EP2-expressing cells, cAMP HTRF FRET, PGE2 co-stimulation | induction, % at 25 µM | 0.83% of 260,000 active | AID 940;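 active means compounds whose cAMP rise, as percent of the full-agonist control response, exceeds 60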;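 further: rat C6 glioma line stably carrying human EP2 under a CMV promoter; the protocol text gives 20 µM as final concentration; 100% = response of wells given 1 µM PGE2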
# Target sequence (P43116 whole entry, looked up): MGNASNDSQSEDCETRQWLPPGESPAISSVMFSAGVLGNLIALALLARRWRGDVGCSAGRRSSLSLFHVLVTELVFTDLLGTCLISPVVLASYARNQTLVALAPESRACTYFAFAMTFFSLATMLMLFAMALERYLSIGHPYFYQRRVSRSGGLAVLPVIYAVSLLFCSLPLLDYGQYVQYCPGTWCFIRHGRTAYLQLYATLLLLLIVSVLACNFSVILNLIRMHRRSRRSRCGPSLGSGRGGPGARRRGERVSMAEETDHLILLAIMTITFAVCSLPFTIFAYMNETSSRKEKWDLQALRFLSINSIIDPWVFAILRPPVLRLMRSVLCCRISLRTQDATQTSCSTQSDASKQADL
# CHT PAM: allosteric activators of human choline transporter CHT | CHT-expressing cells, membrane potential dye, choline EC20; active compounds read high; LV-AA mutant CHT in HEK293 cells | B-score at 10 µM | 0.49% of 310,000 active;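 active means initial fluorescence not abnormally high and integrated response B-score, plate-corrected, over 3 SD above library mean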
# EP2 antag: inhibitors of human EP2 prostaglandin E2 receptor; P43116; C6 glioma cells expressing human EP2, cAMP TR-FRET; cells stimulated with saturating PGE2; inhibition, % at 25 µM; 0.52% of 260,000 active; AID 1422;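 active means percent inhibition above 40 after rounding to a whole number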;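 further: rat C6 glioma host cells with rolipram phosphodiesterase inhibitor present; the protocol text gives 20 µM as final concentration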
# CHT activ conf: confirmation of human choline transporter (CHT) activators; 91% of 2,500 active; shares compounds with CHT PAM; activation, % at 10 µM; AID 504833; CHT-expressing cells, membrane potential dye fluorescence (FDSS); % of choline EC20–EC90 response window; HEK293 expressing CHT LV-AA mutant; choline added at its EC20;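 active means primary screen active, with duplicate mean activation above negative control mean plus 3 SD, cut at about 11% in these data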
# HEK293 MP dye: activity in parental HEK293 cells lacking CHT; shares compounds with CHT PAM; membrane potential dye fluorescence (FDSS); measured after EC20 choline addition; 62% of 2,500 active; ratio readout change at 10 µM, hits read low;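 active means duplicate-averaged ratio beyond 3 SD from buffer wells, up or down, though filed actives are nearly all decreases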
# Starred values were filed as active, the others as inactive; i = inactive; . = no result given. This is a sample that favours compounds with a hit; in the whole collection about 2.1% have one here.
SMILES,CHT block,EP2 mod,CHT PAM,EP2 antag,CHT activ conf,HEK293 MP dye
CCc1ccc2[nH]c(=O)c(C(c3nnnn3CC3CCCO3)N3CCCC(C)C3)cc2c1 (stereo unspecified),.,-5,.,13,.,.
CCn1cc(C(=O)OCC(=O)N2C(C)CCCC2C)c(=O)c2ccc(C)nc21 (stereo unspecified),i,2,i,2,39*,-29*
Cc1[nH]n2c(=O)cc(C(C)C)nc2c1-c1cccs1,.,15,.,.,.,.
CC(C)N1CCc2c(sc(N)c2C#N)C1,i,18,6.4*,11,43*,-36*
CC1(C)CC(=O)C2=C(C1)Nc1ccccc1NC2c1cc(Cl)cc(Cl)c1O (stereo unspecified),.,9,.,6,.,.
CCn1cc(S(=O)(=O)c2ccc(C)cc2)c(=O)c2cc(F)c(N3CCN(C)CC3)cc21,i,.,i,.,49*,-49*
CCCCC(=O)Nc1cc(N(C)C)nc2ccccc12,i,-29,i,11,.,.
CCCCCC[N+](C)(C)CC/C=C1/c2ccccc2Sc2ccc(Cl)cc21,i,-2,i,8,44*,-27*
C=CCn1c(=NC(=O)c2ccco2)sc2cc(C(=O)OC)ccc21,i,11,i,5,.,.
Cc1cc(C)c(S(C)(=O)=O)c(S(=O)(=O)c2ccc(Cl)cc2)n1,i,22,i,9,.,.
COC(=O)[C@H]1CN(C(=O)c2scnc2C)C[C@@H]1c1ccc(F)cc1,.,4,.,5,.,.
Cc1ccc2c(c1)nc(NCCCO)n2C,i,5,i,19,19*,-41*
CC1C(=O)C(C)C(c2ccccc2F)NC1c1ccccc1F (stereo unspecified),i,.,i,.,28*,i
O=C(CSc1ncn[nH]1)c1ccc(OC(F)F)cc1,i,3,7.2*,7,1,i
Cc1c(O)ccc2c(-c3ccccc3)cc(=O)oc12,i,.,i,.,.,.
O=c1c2ccccc2nc(SCCN2CCCCC2)n1CCc1ccccc1,i,12,7.8*,7,4,-27*
CN1CCN(/N=C/c2nc(-c3ccccc3)n3ccccc23)CC1,i,-58,i,13,27*,i
COc1cc(NC(=O)Cn2nnc(-c3ccccc3F)n2)cc(OC)c1,.,-81,.,12,.,.
CCOC(=O)c1cnc2ccc(OCC)cc2c1N1CCN(C)CC1,i,19,8.4*,8,41*,-40*
O=C(CSc1nc2ccccc2c(=O)n1CC1CCCO1)NCc1ccccc1 (stereo unspecified),i,.,i,.,.,.
CCOC(=O)C1(CCc2ccccc2)CCN(Cc2cc(OC)c(OC)cc2OC)CC1,i,.,10*,.,56*,i
Cc1nn2c(N3CCCC3)c3c(nc2c1-c1ccccc1)CCC3,i,20,i,8,.,.
CCNC(=S)N(Cc1ccco1)Cc1cc2ccc(C)cc2[nH]c1=O,.,-76,.,11,.,.
Cc1c(C)n(CCN(C)C)c2ncnc(NCc3ccccc3)c12,i,.,i,.,46*,-48*
Cc1noc(C)c1COC(=O)c1ccccc1Oc1ccccc1,i,42,i,13,14*,i
SMILES,CHT block,EP2 mod,CHT PAM,EP2 antag,CHT activ conf,HEK293 MP dye
Cc1ccnc(SCCn2c(N3CCN(c4ccccc4)CC3)nc3c2c(=O)[nH]c(=O)n3C)n1,i,12,8*,.,48*,-41*
CC1CCCC(C)N1C(=O)CSc1nnc(-c2ccccc2)n1C (stereo unspecified),.,-2,.,5,.,.
COc1ccc2cc(CN(Cc3cccs3)C(=S)Nc3cccc(C)c3)c(=O)[nH]c2c1,.,30,.,6,.,.
CCC(=O)Nc1c(C(=O)Nc2cccc(OC)c2)oc2ccccc12,i,16,i,3,.,.
COc1ccc(NC(=O)CSc2nc(-c3ccccc3)nc3c(C)cccc23)c(OC)c1,.,24,.,23,.,.
CN1CCN(c2ccccc2NC(=O)c2ccc(OCc3ccccc3)cc2)CC1,i,-1,i,20,27*,-33*
COc1ccc(Cl)cc1NC(=O)c1snc2c(=O)[nH]cnc12,.,-21,.,10,.,.
CC(C)c1ccccc1NC(=O)Cn1c(-c2ccccc2Cl)nc2ccccc21,i,3,i,6,22*,i
C[n+]1c2n(c3ccccc31)N=C(c1cc(C(C)(C)C)c(O)c(C(C)(C)C)c1)CS2,i,1,40*,8,66*,-36*
Cc1ccc(-c2nnn(CC(=O)N(CC(=O)NC3CCCCC3)c3ccc4c(c3)OCCO4)n2)cc1,.,10,.,9,.,.
Cc1nc2cc(C(F)(F)F)ccc2n1C1CCN(C(=O)c2ccccc2Br)CC1,.,17,.,7,.,.
CC(=NCCCn1ccnc1)c1c(C)[nH]n(-c2ccc([N+](=O)[O-])cc2)c1=O,i,-15,7.8*,5,49*,-44*
CC1(C(=O)c2ccccc2)C2c3c(ccc4ccccc34)OC(=O)C21C(=O)N1CCOCC1 (stereo unspecified),i,40,7.3*,-4,16*,i
COc1cccc(CN2CCC(N(CCc3ccccc3)Cc3ccccc3)CC2)c1OC,i,4,10*,5,34*,i
C=CC[n+]1c(-c2ccc(Cl)cc2Cl)csc1Nc1ccc(NC(C)=O)cc1,i,10,14*,14,0,i
COC(=O)c1ccccc1NC(=O)CN1CCN(C23CC4CC(CC(C4)C2)C3)CC1,i,8,6.9*,21,30*,i
O=C(CN1C(=O)[C@H]2CCCN2C(=O)c2ccccc21)NCc1cccc(F)c1,.,-14,.,11,.,.
CCOC(=O)c1nnn(-c2nonc2N)c1CN1CCCCCC1,i,-6,i,3,.,.
Nc1ccc(C(=O)OCc2ccncc2)cc1[N+](=O)[O-],i,-5,i,3,35*,-31*
Cc1ccc(Nc2nc(CSc3nnc(-c4ccccc4)n3C)cs2)cc1,i,19,i,8,.,.
Cc1cc(/C(O)=C2/C(=O)C(=O)N(CCN(C)C)C2c2cccnc2)ccc1OC(C)C (stereo unspecified),.,26,.,7,.,.
CCOC(=O)N1CCN(c2ncnc3scc(-c4ccccc4)c23)CC1,i,.,9.7*,.,15*,i
CCOP(=O)(OCC)C(NC(=O)Nc1ccccc1)c1ccccc1 (stereo unspecified),i,6,i,7,.,.
C=C(C)CN1CCN(Cc2ccnn2C2CCCCO2)CC1 (stereo unspecified),.,-13,.,4,.,.
CCOc1ccc(C2NC(=O)NC(C)=C2C(=O)Nc2cc(OC)c(Cl)cc2OC)cc1 (stereo unspecified),.,8,.,8,.,.
CC(NC(=O)C1CCN(C(=O)Nc2ccccc2)CC1)c1ccccc1 (stereo unspecified),i,.,i,.,0,i
CCC(C)(C)n1nnnc1C(C(C)C)N1CCSCC1 (stereo unspecified),i,0,i,5,1,i

# Screens deposited in PubChem BioAssay by several laboratories.
